Test results taken from PubChem BioAssay (Tox21).
Inconclusive results are not listed. Entries that show only a call come without a potency. The source made the active and inactive calls. Unless noted, calls follow the shape of the full dose curve.

Experiments:
[1] = Nuclear factor erythroid 2-related factor 2/antioxidant responsive element (Nrf2/ARE) small molecule agonists: qHTS cell viability counter screen in human keratinocytes (AID 1919968; active = well fitted curve in the direction sought with a large enough effect in the repeat runs; an effect the other way counts as inactive or inconclusive; also: nearly all actives have a fitted effect of over 55% in size; also: potency is read from the fitted curve at half-maximal effect)
Summary of the method: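 Fluorescence read-out from CellTiter-Fluor after 1 h at 37 C. Wells held HaCaT-derived ARE-luciferase reporter cells (1,500/well) treated 23 h with DMSO-dissolved compounds. Run in the same wells as the luciferase agonist read.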

[2] = target: Gonadotropin-releasing hormone receptor (Homo sapiens) (UniProt P30968); assay: Human gonadotropin-releasing hormone receptor (GnRHR) small molecule agonists, calcium flux assay in GnRHR-HEK293 cells (AID 1920063); also: nearly all actives have a fitted effect of over 35% in size
Gonadotropin-releasing hormone receptor (Homo sapiens), sequence (P30968 whole entry, looked up): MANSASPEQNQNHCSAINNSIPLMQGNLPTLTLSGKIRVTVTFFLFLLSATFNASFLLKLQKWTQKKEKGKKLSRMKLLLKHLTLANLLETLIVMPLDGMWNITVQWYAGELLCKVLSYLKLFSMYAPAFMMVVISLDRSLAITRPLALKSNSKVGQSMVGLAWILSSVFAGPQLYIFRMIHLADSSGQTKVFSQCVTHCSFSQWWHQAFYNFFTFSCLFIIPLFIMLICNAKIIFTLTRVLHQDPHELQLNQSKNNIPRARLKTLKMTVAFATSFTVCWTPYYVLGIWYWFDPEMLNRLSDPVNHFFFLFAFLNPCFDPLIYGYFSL
Summary of the method: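 Calcium-dye fluorescence, Ex/Em=480/540, recorded every 1 sec over 3 min after compound addition to GnRHR-HEK293 cells. Cells had been seeded 18 hours earlier and dye-loaded for 1 hour at 37 C. Fifteen concentrations, triplicates.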

[3] = target: KiSS-1 receptor (Homo sapiens) (UniProt Q969F8); assay: Human kisspeptin (KISS1R) small molecule agonists, calcium flux assay in KISS1R-HEK293 cells (AID 1920064; active = well fitted curve in the direction sought with a large enough effect in the repeat runs; an effect the other way counts as inactive or inconclusive)
KiSS-1 receptor (Homo sapiens), sequence (Q969F8 whole entry, looked up): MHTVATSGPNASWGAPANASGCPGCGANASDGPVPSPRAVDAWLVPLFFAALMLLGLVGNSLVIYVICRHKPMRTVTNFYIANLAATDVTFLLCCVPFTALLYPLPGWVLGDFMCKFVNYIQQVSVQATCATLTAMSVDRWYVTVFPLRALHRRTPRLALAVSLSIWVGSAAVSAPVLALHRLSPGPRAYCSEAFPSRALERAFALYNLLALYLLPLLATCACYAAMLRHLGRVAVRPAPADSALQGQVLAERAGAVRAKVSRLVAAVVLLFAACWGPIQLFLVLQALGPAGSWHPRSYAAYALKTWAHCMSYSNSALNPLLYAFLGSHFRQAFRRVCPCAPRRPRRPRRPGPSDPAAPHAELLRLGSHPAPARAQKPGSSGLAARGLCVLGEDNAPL
Summary of the method: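 Calcium flux read-out: kinetic fluorescence at Ex/Em=480/540, 1 s intervals over 3 min, after pin-tool compound addition to dye-loaded KISS1R-HEK293 cells. Fifteen concentrations, triplicates.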

[4] = G protein-coupled receptor (GPCR) small molecule agonists, calcium flux assay: HEK293 wild type cell line counter screen (AID 1920065)
Summary of the method: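 Agonist mode; 18 h seeding at 37 C, 1 h dye load at 37 C; compounds pinned from DMSO, ATP as positive control; kinetic fluorescence 480/540 nm, 3 min, 1 s reads; 15 concentrations, triplicate.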

[5] = p53 small molecule agonists, cell-based qHTS assay with human liver microsomes (AID 1963577);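 also: p53 response element beta-lactamase reporter cells with liver microsomes plus NADPH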
Summary of the method: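 In this qHTS, p53 response-element beta-lactamase cells receive test compound together with a microsome/NADPH activating system (0.5 mg/mL final each) and are incubated 16 h at 37 C before LiveBLAzer fluorescence detection.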

[6] = p53 small molecule agonists, cell-based qHTS assay with rat liver microsomes (AID 1963578)
Summary of the method: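 Agonist mode in p53RE-bla reporter cells, with compounds co-incubated 16 h at 37 C alongside 0.5 mg/mL rat liver microsomes and 0.5 mg/mL NADPH (final), followed by a 2 h LiveBLAzer detection step.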

[7] = p53 small molecule agonists, cell-based qHTS assay with human liver microsomes: qHTS cell viability counter screen (AID 1963579); also: nearly all actives have a fitted effect of over 45% in size; also: potency is read from the fitted curve at half-maximal effect
Summary of the method: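 Metabolically activated exposure: compounds, human liver microsomes and NADPH (0.5 mg/mL final apiece) were added to p53RE-bla cells seeded 5 h earlier, left 16 h at 37 C, and then assessed for viability by CellTiter-Glo luminescence.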

[8] = p53 small molecule agonists, cell-based qHTS assay with rat liver microsomes: qHTS cell viability counter screen (AID 1963580); also: nearly all actives have a fitted effect of over 45% in size; also: potency is read from the fitted curve at half-maximal effect
Summary of the method: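 Luminescent ATP readout (CellTiter-Glo, 30 min at room temperature) reports viability of p53RE-bla HCT-116 cells after 16 h at 37 C with test compounds under metabolic activation by rat liver microsomes and NADPH at 0.5 mg/mL final each.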

[9] = p53 small molecule agonists, cell-based qHTS assay: qHTS cell viability counter screen (AID 1963581); also: nearly all actives have a fitted effect of over 45% in size; also: potency is read from the fitted curve at half-maximal effect
Summary of the method: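 Cytotoxicity read-out: ATP-based luminescence (CellTiter-Glo, 30 min RT) measured in the same wells as the p53 reporter assay, HCT-116 p53RE-bla cells, 16 h compound exposure at 37 C.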

[10] = target: 5-hydroxytryptamine receptor 2A (Homo sapiens) (UniProt P28223); assay: 5-hydroxytryptamine receptor 2A (HTR2A) small molecule antagonists, cell-based qHTS assay (AID 1963586); also: nearly all actives have a fitted effect of over 45% in size; also: potency is read from the fitted curve at half-maximal effect
5-hydroxytryptamine receptor 2A (Homo sapiens), sequence (P28223 whole entry, looked up): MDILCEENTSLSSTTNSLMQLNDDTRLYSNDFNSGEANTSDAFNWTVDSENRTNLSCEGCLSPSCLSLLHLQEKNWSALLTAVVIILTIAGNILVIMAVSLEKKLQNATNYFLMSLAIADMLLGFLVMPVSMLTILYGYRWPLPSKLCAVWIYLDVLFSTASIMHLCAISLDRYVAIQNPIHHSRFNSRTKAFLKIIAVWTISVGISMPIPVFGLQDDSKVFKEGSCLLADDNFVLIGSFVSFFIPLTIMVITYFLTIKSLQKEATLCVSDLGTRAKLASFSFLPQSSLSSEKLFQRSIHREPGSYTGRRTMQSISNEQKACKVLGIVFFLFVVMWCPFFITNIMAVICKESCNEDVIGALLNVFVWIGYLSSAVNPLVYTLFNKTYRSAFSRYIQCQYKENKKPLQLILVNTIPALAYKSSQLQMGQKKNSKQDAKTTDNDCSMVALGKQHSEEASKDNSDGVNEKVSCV
Summary of the method: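 CHO cells stably expressing human HTR2A were plated for 18 h at 37 C, then loaded with calcium dye for 1 h. Compounds were preincubated 5 min at room temperature before DOI (4 nM solution) was added. Kinetic fluorescence was read for 3 min.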

[11] = target: 5-hydroxytryptamine receptor 2A (Homo sapiens) (UniProt P28223); assay: 5-hydroxytryptamine receptor 2A (HTR2A) small molecule agonists, cell-based qHTS assay (AID 1963587); also: nearly all actives have a fitted effect of over 30% in size
Summary of the method: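 HTR2A-CHO cells, plated 18 h at 37 C/5% CO2, dye-loaded 1 h at 37 C; compounds in DMSO added by pin tool (agonist mode). Intracellular calcium flux read as kinetic fluorescence on FDSS over 2 min at 1 s intervals.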

[12] = target: Muscarinic acetylcholine receptor M1 (Homo sapiens) (UniProt P11229); assay: Cholinergic receptor muscarinic 1 (CHRM1) small molecule antagonists, cell-based qHTS assay (AID 1963588); also: nearly all actives have a fitted effect of over 40% in size
Muscarinic acetylcholine receptor M1 (Homo sapiens), sequence (P11229 whole entry, looked up): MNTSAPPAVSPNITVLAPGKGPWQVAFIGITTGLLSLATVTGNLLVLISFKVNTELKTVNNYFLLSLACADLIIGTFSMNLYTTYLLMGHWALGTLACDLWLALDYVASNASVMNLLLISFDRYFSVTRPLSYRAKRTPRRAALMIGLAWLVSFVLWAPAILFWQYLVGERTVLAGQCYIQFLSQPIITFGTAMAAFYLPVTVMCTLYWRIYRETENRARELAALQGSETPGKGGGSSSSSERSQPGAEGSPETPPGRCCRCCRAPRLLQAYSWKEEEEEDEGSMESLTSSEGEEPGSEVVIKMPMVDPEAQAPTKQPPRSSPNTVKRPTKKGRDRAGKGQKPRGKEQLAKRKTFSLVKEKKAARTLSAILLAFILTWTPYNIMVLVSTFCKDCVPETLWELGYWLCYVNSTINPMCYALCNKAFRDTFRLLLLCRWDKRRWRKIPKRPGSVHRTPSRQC
Summary of the method: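 Compounds were tested at 15 concentrations in three independent runs. Dye-loaded CHRM1-CHO cells were exposed 5 min at room temperature before stimulation by acetylcholine added at 50nM. Intracellular calcium was read kinetically on FDSS for 3 min.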

[13] = cAMP Responsive Elements (CRE) small molecule agonists, cell-based qHTS assay (AID 1963590)
Summary of the method: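 Beta-lactamase reporter readout: LiveBLAzer B/G FRET substrate, 2 h at room temperature, added after 3 h compound treatment of CRE-bla HEK 293T cells at 37 C/5% CO2.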

[14] = cAMP Responsive Elements (CRE) small molecule antagonists, cell-based qHTS assay (AID 1963591; active = well fitted inhibition curve with a large enough effect in the signal ratio in the repeat runs, not every such curve was filed as active; the % refers to the signal ratio)
Summary of the method: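 HEK293T CRE-bla; 18 h preincubation; compound pin-transfer; NKH477 0.25 uM final, 3 h, 37 C; LiveBLAzer FRET substrate 2 h RT.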

[15] = target: Beta-2 adrenergic receptor (Homo sapiens) (UniProt P07550); assay: Adrenergic beta2 receptor (ADRB2) small molecule antagonists, cell-based qHTS assay (AID 1963592); also: nearly all actives have a fitted effect of over 50% in size; also: potency is read from the fitted curve at half-maximal effect
Beta-2 adrenergic receptor (Homo sapiens), sequence (P07550 whole entry, looked up): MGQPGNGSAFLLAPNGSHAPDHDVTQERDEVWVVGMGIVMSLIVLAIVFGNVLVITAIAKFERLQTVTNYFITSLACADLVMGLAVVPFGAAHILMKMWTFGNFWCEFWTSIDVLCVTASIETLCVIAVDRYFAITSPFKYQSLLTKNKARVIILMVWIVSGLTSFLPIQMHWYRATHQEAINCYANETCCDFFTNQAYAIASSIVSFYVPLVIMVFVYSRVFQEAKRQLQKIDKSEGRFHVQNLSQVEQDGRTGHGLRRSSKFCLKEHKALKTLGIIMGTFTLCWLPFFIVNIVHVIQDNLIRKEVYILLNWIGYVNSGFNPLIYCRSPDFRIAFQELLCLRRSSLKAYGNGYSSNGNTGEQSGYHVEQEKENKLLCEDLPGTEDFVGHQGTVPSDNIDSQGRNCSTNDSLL
Summary of the method: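 Assay format: CHO-ADRB2 cells, 18-20hr seeding at 37C/5% CO2, then compound plus 1nM isoproterenol agonist mix for 0.5hr RT. Homogeneous time-resolved fluorescence cAMP detection after 1hr, expressed as 665/615 nm ratio.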

[16] = target: Beta-2 adrenergic receptor (Homo sapiens) (UniProt P07550); assay: Adrenergic beta2 receptor (ADRB2) small molecule agonists, cell-based qHTS assay (AID 1963593);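 also: CHO cells stably overexpressing human ADRB2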
Summary of the method: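 CHO cells stably over-expressing ADRB2 were plated overnight at 37C, then dosed with compounds plus a stimulation mix containing 100uM IBMX and 25uM Ro-20-1724 for 0.5hr at room temperature. cAMP was measured by HTRF competition, 1hr.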

[17] = target: Muscarinic acetylcholine receptor M1 (Homo sapiens) (UniProt P11229); assay: Cholinergic receptor muscarinic 1 (CHRM1) small molecule agonists, cell-based qHTS assay (AID 1963589); also: nearly all actives have a fitted effect of over 35% in size
Summary of the method: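 Calcium flux read-out: kinetic fluorescence at 1 sec intervals after pin-tool compound addition to dye-loaded CHRM1-CHO cells (human M1). Agonist mode; 15 concentrations tested in triplicate independent runs.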

[18] = target: D(2) dopamine receptor (Homo sapiens) (UniProt P14416); assay: Dopamine D2 receptor (DRD2) small molecule agonists, cell-based qHTS assay (AID 1963594); also: nearly all actives have a fitted effect of over 35% in size
D(2) dopamine receptor (Homo sapiens), sequence (P14416 whole entry, looked up): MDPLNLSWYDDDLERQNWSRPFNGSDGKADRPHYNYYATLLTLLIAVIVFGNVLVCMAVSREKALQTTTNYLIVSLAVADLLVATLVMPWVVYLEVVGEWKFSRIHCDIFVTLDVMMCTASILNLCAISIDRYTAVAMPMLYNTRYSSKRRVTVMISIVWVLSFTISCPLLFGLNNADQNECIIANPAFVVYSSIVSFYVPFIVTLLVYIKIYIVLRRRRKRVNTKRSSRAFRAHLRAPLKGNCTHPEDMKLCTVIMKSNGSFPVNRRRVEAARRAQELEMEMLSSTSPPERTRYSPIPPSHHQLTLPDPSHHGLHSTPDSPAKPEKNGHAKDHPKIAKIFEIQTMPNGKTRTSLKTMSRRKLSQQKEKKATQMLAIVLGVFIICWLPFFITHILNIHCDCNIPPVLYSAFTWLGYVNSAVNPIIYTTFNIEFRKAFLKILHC
Summary of the method: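 HEK293 cells stably expressing DRD2 were cultured 24 h at 37 C, then given Ro20-1724 (0.1 mM final) and compounds for 10 min at room temperature. NKH477 (200nM) was then added for 30 min. cAMP was read by HTRF.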

[19] = p53 small molecule agonists, cell-based qHTS assay (AID 1963582; active = well fitted activation curve with a large enough effect in the signal ratio in the repeat runs, not every such curve was filed as active; the % refers to the signal ratio)
Summary of the method: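 Fluorescence intensity read-out of a beta-lactamase reporter under a p53 response element. Cells were exposed to DMSO-dissolved compounds for 16 h at 37 C, then developed with FRET substrate for 2 h at RT.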

[20] = target: D(2) dopamine receptor (Homo sapiens) (UniProt P14416); assay: Dopamine D2 receptor (DRD2) small molecule antagonists, cell-based qHTS assay (AID 1963595; active = well fitted inhibition curve with a large enough effect in the signal ratio in the repeat runs, with a control signal flat; the % refers to the signal ratio)
Summary of the method: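 Cells were plated and grown for 24 h at 37 °C. Ro20-1724 (0.1 mM final) went in first, then compound for 10 min. NKH477 (200 nM) with quinpirole (12 nM) followed for 30 min at RT, then HTRF detection reagents for 1 h.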

Row | SMILES | Potency [1] | Potency [2] | Potency [3] | Potency [4] | Potency [5] | Potency [6] | Potency [7] | Potency [8] | Potency [9] | Potency [10] | Potency [11] | Potency [12] | Potency [13] | Potency [14] | Potency [15] | Potency [16] | Potency [17] | Potency [18] | Potency [19] | Potency [20]
1 | BrCCCCCCBr | inactive | inactive | inactive | inactive | inactive | inactive | 20.4 µM (active) | inactive | inactive | inactive | inactive | inactive | inactive | inactive | inactive | inactive | – | – | – | –
2 | C[C@]12CC[C@H]3[C@@H](CCC4=CC(=O)CC[C@@H]43)[C@@H]1CC[C@@H]2OC(=O)CCC1CCCCC1 | inactive | inactive | inactive | inactive | inactive | inactive | inactive | inactive | inactive | inactive | inactive | inactive | inactive | inactive | inactive | – | inactive | inactive | – | –
3 | FC(F)C(F)(F)OCC(Cn1cncn1)c1ccc(Cl)cc1Cl (stereo unspecified) | inactive | inactive | inactive | inactive | inactive | inactive | inactive | inactive | inactive | inactive | inactive | inactive | – | – | inactive | – | inactive | inactive | inactive | –
4 | COC(=O)C1(O)c2ccccc2-c2ccccc21 | inactive | inactive | inactive | inactive | inactive | inactive | inactive | inactive | inactive | – | inactive | inactive | inactive | inactive | inactive | – | inactive | inactive | inactive | inactive
5 | N#CC(C#N)=Cc1ccc(O)c(O)c1 | inactive | inactive | inactive | inactive | inactive | inactive | inactive | inactive | inactive | – | – | – | – | – | inactive | – | – | inactive | inactive | –
6 | O=C1C[C@@H]2OCC=C3CN4CC[C@]56c7ccccc7N1[C@H]5[C@H]2[C@H]3C[C@H]46 | inactive | inactive | inactive | inactive | inactive | inactive | inactive | inactive | inactive | – | – | – | inactive | – | inactive | – | – | inactive | inactive | inactive
7 | O=C1CCCCC1Cl (stereo unspecified) | inactive | inactive | inactive | inactive | inactive | inactive | inactive | inactive | inactive | inactive | inactive | – | inactive | inactive | inactive | – | inactive | inactive | – | inactive
8 | Brc1ccccc1 | inactive | inactive | inactive | inactive | inactive | inactive | inactive | inactive | inactive | – | – | – | inactive | inactive | – | – | – | inactive | inactive | –
9 | CC(C)(c1ccc(O)c(-c2ccccc2)c1)c1ccc(O)c(-c2ccccc2)c1 | 13.7 µM (active) | inactive | inactive | inactive | inactive | inactive | 18.2 µM (active) | 20.4 µM (active) | 20.4 µM (active) | 18.8 µM (active) | inactive | inactive | – | – | – | – | inactive | inactive | – | –
10 | CCc1cccc(C)c1N(C(=O)CCl)[C@@H](C)COC | inactive | inactive | inactive | inactive | inactive | inactive | inactive | inactive | inactive | inactive | inactive | inactive | inactive | – | inactive | – | inactive | inactive | inactive | inactive
11 | ClC(Cl)(Cl)Cl | inactive | inactive | inactive | inactive | inactive | inactive | inactive | inactive | inactive | – | – | – | inactive | inactive | inactive | – | – | inactive | inactive | inactive
12 | CN(C)c1ccc(N=Nc2ccccc2)cc1 | inactive | inactive | inactive | inactive | inactive | inactive | inactive | inactive | inactive | inactive | inactive | inactive | – | inactive | – | inactive | inactive | inactive | – | inactive
13 | Cc1nnc2n1-c1sc(CCC(=O)N3CCOCC3)cc1C(c1ccccc1Cl)=NC2 | inactive | inactive | inactive | inactive | inactive | inactive | inactive | inactive | inactive | – | inactive | inactive | – | – | 29.8 µM (active) | – | inactive | inactive | – | inactive
14 | Clc1ccccc1-c1ccccc1Cl | 55.3 µM (active) | inactive | inactive | inactive | inactive | inactive | inactive | inactive | inactive | – | inactive | inactive | inactive | inactive | inactive | – | inactive | inactive | inactive | inactive
15 | NNC(=O)c1cccnc1 | inactive | inactive | inactive | inactive | inactive | inactive | inactive | inactive | inactive | inactive | – | inactive | – | inactive | inactive | – | inactive | inactive | inactive | inactive
16 | COC1=CC(=O)O[C@@H](/C=C/c2ccccc2)C1 | inactive | inactive | inactive | inactive | inactive | inactive | inactive | inactive | inactive | inactive | inactive | inactive | – | – | inactive | – | inactive | inactive | inactive | inactive
17 | O=C(NC(=O)c1c(F)cccc1F)Nc1cc(Cl)c(OC(F)(F)C(F)F)c(Cl)c1 | inactive | inactive | inactive | inactive | inactive | inactive | inactive | inactive | inactive | inactive | – | – | inactive | inactive | inactive | – | inactive | inactive | inactive | inactive
